In PubChem BioAssay (EPA / NIEHS):
Inconclusive results are not listed. Activity calls are given as the source filed them. The calls were made as follows, unless noted: active = hit-call score of the fitted dose curve at least 0.9, where 1 is the maximum; inactive = score below 0.9.

Legend:
[1] = target: human RAR-related Orphan Receptor gamma (RORg), RORC (gene 6097) (UniProt P51449); test: ATG_RORg_TRANS: Attagene TRANS-FACTORIAL HepG2 Assay for human RAR-related Orphan Receptor gamma (RORg) (AID 2283011; active = hit-call score of the fitted dose curve at least 0.9, where 1 is the maximum)
Sequence of human RAR-related Orphan Receptor gamma (RORg), RORC (gene 6097) (P51449 whole entry, looked up, the tested form may be a part): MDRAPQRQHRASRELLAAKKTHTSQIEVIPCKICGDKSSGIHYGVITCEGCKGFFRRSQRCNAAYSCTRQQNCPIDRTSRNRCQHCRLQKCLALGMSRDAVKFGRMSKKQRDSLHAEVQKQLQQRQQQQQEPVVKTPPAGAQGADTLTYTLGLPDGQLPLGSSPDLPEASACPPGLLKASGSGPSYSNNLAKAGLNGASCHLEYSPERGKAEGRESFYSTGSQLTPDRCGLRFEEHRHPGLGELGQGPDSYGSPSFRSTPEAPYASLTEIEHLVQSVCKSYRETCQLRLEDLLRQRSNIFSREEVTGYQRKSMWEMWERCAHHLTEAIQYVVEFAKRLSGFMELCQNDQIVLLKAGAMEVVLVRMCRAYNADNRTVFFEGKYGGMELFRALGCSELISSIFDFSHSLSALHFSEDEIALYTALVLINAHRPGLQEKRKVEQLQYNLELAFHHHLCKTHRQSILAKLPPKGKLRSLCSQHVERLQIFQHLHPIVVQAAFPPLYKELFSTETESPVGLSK
Procedure, shortened: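 Reporter transcripts from a transfected RORg-GAL4 chimera in HepG2 cells were quantified 24 h after dosing by RT-PCR, 6-FAM labelling, HpaI digestion and capillary electrophoresis; increases over DMSO baseline were fitted.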

[2] = target: Retinoic acid receptor RXR-alpha (Homo sapiens) (UniProt P19793); test: ATG_RXRa_TRANS: Attagene TRANS-FACTORIAL HepG2 Assay for human Retinoid X Receptor alpha (RXRa) (AID 2283012; active = hit-call score of the fitted dose curve at least 0.9, where 1 is the maximum)
Sequence of Retinoic acid receptor RXR-alpha (Homo sapiens) (P19793 whole entry, looked up, the tested form may be a part): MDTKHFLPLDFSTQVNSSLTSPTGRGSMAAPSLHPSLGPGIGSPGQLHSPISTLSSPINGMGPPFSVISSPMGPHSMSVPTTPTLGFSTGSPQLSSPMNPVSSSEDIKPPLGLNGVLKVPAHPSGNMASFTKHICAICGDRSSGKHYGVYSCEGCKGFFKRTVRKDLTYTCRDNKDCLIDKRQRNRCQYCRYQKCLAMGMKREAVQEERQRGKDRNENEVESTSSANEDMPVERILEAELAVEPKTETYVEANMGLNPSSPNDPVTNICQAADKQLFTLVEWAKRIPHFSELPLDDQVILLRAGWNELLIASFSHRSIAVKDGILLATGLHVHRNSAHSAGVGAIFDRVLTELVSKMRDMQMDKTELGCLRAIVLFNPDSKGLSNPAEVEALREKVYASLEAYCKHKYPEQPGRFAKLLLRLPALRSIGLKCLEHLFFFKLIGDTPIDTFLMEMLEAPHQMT
Procedure, shortened: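 Transient transfection of human HepG2 with multiple GAL4-UAS reporter constructs; 24 h compound exposure; total RNA isolated, reverse-transcribed, PCR-amplified, 6-FAM labelled, HpaI-cut, resolved by capillary electrophoresis. Positive-direction fit versus DMSO.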

[3] = target: human Retinoid X Receptor beta (RXRb), RXRB (gene 6257) (UniProt P28702); test: ATG_RXRb_TRANS: Attagene TRANS-FACTORIAL HepG2 Assay for human Retinoid X Receptor beta (RXRb) (AID 2283013; active = hit-call score of the fitted dose curve at least 0.9, where 1 is the maximum)
Sequence of human Retinoid X Receptor beta (RXRb), RXRB (gene 6257) (P28702 whole entry, looked up, the tested form may be a part): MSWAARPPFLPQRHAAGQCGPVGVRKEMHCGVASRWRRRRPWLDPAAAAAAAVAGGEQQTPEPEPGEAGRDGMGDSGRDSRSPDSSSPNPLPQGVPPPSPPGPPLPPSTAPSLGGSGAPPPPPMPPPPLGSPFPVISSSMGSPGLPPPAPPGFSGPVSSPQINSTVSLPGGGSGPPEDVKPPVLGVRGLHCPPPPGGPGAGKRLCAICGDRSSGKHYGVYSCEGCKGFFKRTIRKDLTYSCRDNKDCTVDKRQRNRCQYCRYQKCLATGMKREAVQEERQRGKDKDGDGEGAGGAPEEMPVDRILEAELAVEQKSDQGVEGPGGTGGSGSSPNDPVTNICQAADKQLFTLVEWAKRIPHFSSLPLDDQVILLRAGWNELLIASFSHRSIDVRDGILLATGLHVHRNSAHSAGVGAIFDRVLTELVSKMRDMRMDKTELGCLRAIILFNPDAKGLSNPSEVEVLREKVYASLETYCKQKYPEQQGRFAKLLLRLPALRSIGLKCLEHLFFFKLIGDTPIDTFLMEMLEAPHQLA
Procedure, shortened: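 Transfect HepG2 with GAL4-UAS multi-reporter constructs (chimeric NR-Gal4, TRANS format); dose compound 24 h; isolate RNA, RT-PCR, FAM primer extension, HpaI digest; quantify by capillary electrophoresis; positive direction vs DMSO.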

[4] = read-out: E-selectin (Homo sapiens) (UniProt P16581); test: BSK_3C_Eselectin: BioMAP Diversity Plus: 3C Assay for Eselectin Biomarker Activity (AID 2283015); settings: primary human endothelial cells (HUVEC); actives raise or lower the signal
Procedure, shortened: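 E-selectin ELISA readout, fitted bidirectionally relative to DMSO, taken 24 h post-dosing in HUVEC cultures of the 3C system. Overt cytotoxicity tracked with sulforhodamine B staining of parallel wells.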

[5] = read-out: Interleukin-1 alpha (IL1a), IL1A (gene 3552); test: BSK_BE3C_IL1a: BioMAP Diversity Plus: BE3C Assay for Interleukin-1 alpha (IL1a) Biomarker Activity (AID 2283016); settings: primary human bronchial epithelial cells; actives raise or lower the signal
Procedure, shortened: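 BE3C primary human bronchial epithelium; cpd 24 h; IL-1a by ELISA; bidirectional fit vs DMSO; parallel SRB (0.1% SRB, 10% TCA fix, 560 nm) for cytotoxicity.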

[6] = read-out: Monocyte Chemoattractant Protein-1 (MCP1), CCL2 (gene 6347); test: BSK_3C_MCP1: BioMAP Diversity Plus: 3C Assay for Monocyte Chemoattractant Protein-1 (MCP1) Biomarker Activity (AID 2283017); settings: primary human endothelial cells (HUVEC); actives raise or lower the signal
Procedure, shortened: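 MCP-1 was measured by ELISA 24 h after dosing in primary HUVEC 3C cultures and fitted in both directions relative to DMSO; cytotoxicity was checked by SRB total-protein staining in parallel wells.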

[7] = read-out: Monocyte Chemoattractant Protein-1 (MCP1), CCL2 (gene 6347); test: BSK_4H_MCP1: BioMAP Diversity Plus: 4H Assay for Monocyte Chemoattractant Protein-1 (MCP1) Biomarker Activity (AID 2283018); settings: primary human endothelial cells (HUVEC); actives raise or lower the signal
Procedure, shortened: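 ELISA read-out of MCP-1 from human vascular endothelial primary cells taken at 24 hours after compound exposure. Activity was fitted in both directions relative to DMSO, which served as negative control.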

[8] = read-out: Human Leukocyte Antigen - DR isotype (HLADR), HLA-DRA (gene 3122); test: BSK_3C_HLADR: BioMAP Diversity Plus: 3C Assay for Human Leukocyte Antigen - DR isotype (HLADR) Biomarker Activity (AID 2283019); settings: primary human endothelial cells (HUVEC); actives raise or lower the signal
Procedure, shortened: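 Bidirectional fitting against DMSO was applied to the HLA-DR ELISA signal from human umbilical vein endothelial cells, 24 h post-dose. Cytotoxicity came from parallel SRB total-protein staining; 3C proliferation was counted by SRB at 48 h.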

[9] = read-out: Interleukin-8 (IL8), CXCL8 (gene 3576); test: BSK_3C_IL8: BioMAP Diversity Plus: 3C Assay for Interleukin-8 (IL8) Biomarker Activity (AID 2283020); settings: primary human endothelial cells (HUVEC); actives raise or lower the signal
Procedure, shortened: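 ELISA read-out of IL-8 from human umbilical vein endothelium, measured 24 h after chemical dosing. Activity is expressed relative to DMSO negative control, with both increases and decreases fitted.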

[10] = read-out: Monokine induced gamma interferon (MIG), CXCL9 (gene 4283); test: BSK_3C_MIG: BioMAP Diversity Plus: 3C Assay for Monokine induced gamma interferon (MIG) Biomarker Activity (AID 2283021); settings: primary human endothelial cells (HUVEC); actives raise or lower the signal
Procedure, shortened: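 Read-out is ELISA detection of MIG on human umbilical vein endothelial cells, taken 24 h after dosing. Gain or loss of signal was scored relative to DMSO controls using bidirectional curve fitting.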

[11] = target: human Vitamin D Receptor (VDR), VDR (gene 7421) (UniProt P11473); test: ATG_VDR_TRANS: Attagene TRANS-FACTORIAL HepG2 Assay for human Vitamin D Receptor (VDR) (AID 2283022; active = hit-call score of the fitted dose curve at least 0.9, where 1 is the maximum)
Sequence of human Vitamin D Receptor (VDR), VDR (gene 7421) (P11473 whole entry, looked up, the tested form may be a part): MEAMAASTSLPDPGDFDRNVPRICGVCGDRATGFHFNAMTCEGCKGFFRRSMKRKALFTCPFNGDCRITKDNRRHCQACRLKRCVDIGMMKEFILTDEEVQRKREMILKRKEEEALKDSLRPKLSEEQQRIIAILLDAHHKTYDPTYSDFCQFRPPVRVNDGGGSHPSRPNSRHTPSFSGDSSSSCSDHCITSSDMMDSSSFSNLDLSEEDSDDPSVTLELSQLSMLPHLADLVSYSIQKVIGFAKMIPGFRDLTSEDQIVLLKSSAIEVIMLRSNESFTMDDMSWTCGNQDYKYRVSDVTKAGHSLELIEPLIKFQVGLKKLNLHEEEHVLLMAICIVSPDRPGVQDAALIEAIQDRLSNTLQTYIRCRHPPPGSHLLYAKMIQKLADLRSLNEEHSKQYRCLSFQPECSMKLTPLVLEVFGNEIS
Procedure, shortened: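 Transactivation by an exogenous VDR-Gal4 chimera in transiently transfected HepG2 cells was measured as reporter transcript level 24 hours after chemical treatment. RT-PCR products were analysed by capillary electrophoresis and fitted in the positive direction relative to DMSO.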

[12] = BSK_3C_SRB: Viability Assessment in the BioMAP Diversity Plus: 3C Assay (AID 2283023); settings: primary human endothelial cells (HUVEC);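 also: fitted both ways against DMSO so a hit may be signal rise or drop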
Procedure, shortened: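 Cytotoxicity readout in parallel HUVEC 3C cultures: after 24 h compound exposure, cells fixed with 10% TCA, stained with 0.1% SRB and read at 560 nm. Gain or loss relative to DMSO fitted.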

[13] = read-out: Matrix Metallopeptidase 1 (MMP1), MMP1 (gene 4312); test: BSK_BE3C_MMP1: BioMAP Diversity Plus: BE3C Assay for Matrix Metallopeptidase 1 (MMP1) Biomarker Activity (AID 2283024); settings: primary human bronchial epithelial cells; actives raise or lower the signal
Procedure, shortened: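 Human bronchial epithelial cells (BE3C system) exposed to compound for 24 h; MMP1 then quantified by ELISA. Activity was fitted in both directions relative to DMSO.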

[14] = BSK_3C_Vis: BioMAP Diversity Plus: 3C Assay for Morphology Visualization (AID 2283025); settings: primary human endothelial cells (HUVEC);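 also: fitted both ways so gain or loss versus DMSO counts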;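 as to AC50: light microscopy image of cell morphology used as background control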
Procedure, shortened: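 Chemicals were added to primary human umbilical vein endothelium, cells were incubated 24 h, and morphology was then visualized by light microscopy. Gain or loss of signal was fitted bidirectionally relative to DMSO.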

[15] = read-out: Pselectin, SELP (gene 6403); test: BSK_4H_Pselectin: BioMAP Diversity Plus: 4H Assay for Pselectin Biomarker Activity (AID 2283026); settings: primary human endothelial cells (HUVEC); actives raise or lower the signal
Procedure, shortened: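 ELISA read-out of P-selectin on human umbilical vein endothelium after 24 h of dosing. Values derive from bidirectional fitting relative to DMSO. Parallel SRB protein staining flagged overt cytotoxicity.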

[16] = BSK_4H_SRB: Viability Assessment in the BioMAP Diversity Plus: 4H Assay (AID 2283027); settings: primary human endothelial cells (HUVEC);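 also: cells exposed to compound for 24 h before staining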;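 as to AC50: curves fitted both ways versus DMSO so AC50 may be loss or gain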
Procedure, shortened: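 Human umbilical vein endothelial cells were dosed with chemical and, after 24 h, fixed with 10% TCA, stained with 0.1% sulforhodamine B, and read at 560 nm to give total protein as a cytotoxicity measure. Bidirectional fitting relative to DMSO control.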

[17] = BSK_BE3C_SRB: Viability Assessment in the BioMAP Diversity Plus: BE3C Assay (AID 2283028); settings: primary human bronchial epithelial cells;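 as to AC50: fitted both ways so AC50 may mark signal gain or loss versus DMSO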
Procedure, shortened: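 Cytotoxicity read-out: SRB (0.1%) staining of TCA-fixed (10%) human lung bronchial epithelial cells, absorbance 560 nm, 24 h post-dosing. Curves fitted both directions relative to DMSO.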

[18] = read-out: Thrombomodulin, THBD (gene 7056); test: BSK_3C_Thrombomodulin: BioMAP Diversity Plus: 3C Assay for Thrombomodulin Biomarker Activity (AID 2283029); settings: primary human endothelial cells (HUVEC); actives raise or lower the signal
Procedure, shortened: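 Read-out is ELISA of thrombomodulin on human umbilical vein endothelium 24 h after chemical dosing. Gain or loss of signal is scored relative to DMSO. Overt cytotoxicity is checked in parallel cultures by sulforhodamine B staining.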

[19] = read-out: Urokinase-type plasminogen activator receptor (uPAR), PLAUR (gene 5329); test: BSK_4H_uPAR: BioMAP Diversity Plus: 4H Assay for Urokinase-type plasminogen activator receptor (uPAR) Biomarker Activity (AID 2283030); settings: primary human endothelial cells (HUVEC); actives raise or lower the signal
Procedure, shortened: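 uPAR level read by ELISA on HUVEC cultures (BioMAP 4H) 24 h post-dosing, analyzed for gain or loss relative to DMSO. Parallel SRB staining assessed overt cytotoxicity.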

[20] = read-out: Vascular endothelial growth factor receptor 2 (Homo sapiens) (UniProt P35968); test: BSK_4H_VEGFRII: BioMAP Diversity Plus: 4H Assay for Vascular endothelial growth factor receptor 2 (VEGFR2) Biomarker Activity (AID 2283031); settings: primary human endothelial cells (HUVEC); actives raise or lower the signal
Procedure, shortened: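 Measured by ELISA after 24 h of compound treatment: VEGFR2 on primary human umbilical vein endothelial cells, fitted in both directions relative to DMSO. Parallel cultures received SRB staining (560 nm) for overt cytotoxicity.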

Measured: AC50

Sequence of E-selectin (Homo sapiens) (P16581 whole entry, looked up): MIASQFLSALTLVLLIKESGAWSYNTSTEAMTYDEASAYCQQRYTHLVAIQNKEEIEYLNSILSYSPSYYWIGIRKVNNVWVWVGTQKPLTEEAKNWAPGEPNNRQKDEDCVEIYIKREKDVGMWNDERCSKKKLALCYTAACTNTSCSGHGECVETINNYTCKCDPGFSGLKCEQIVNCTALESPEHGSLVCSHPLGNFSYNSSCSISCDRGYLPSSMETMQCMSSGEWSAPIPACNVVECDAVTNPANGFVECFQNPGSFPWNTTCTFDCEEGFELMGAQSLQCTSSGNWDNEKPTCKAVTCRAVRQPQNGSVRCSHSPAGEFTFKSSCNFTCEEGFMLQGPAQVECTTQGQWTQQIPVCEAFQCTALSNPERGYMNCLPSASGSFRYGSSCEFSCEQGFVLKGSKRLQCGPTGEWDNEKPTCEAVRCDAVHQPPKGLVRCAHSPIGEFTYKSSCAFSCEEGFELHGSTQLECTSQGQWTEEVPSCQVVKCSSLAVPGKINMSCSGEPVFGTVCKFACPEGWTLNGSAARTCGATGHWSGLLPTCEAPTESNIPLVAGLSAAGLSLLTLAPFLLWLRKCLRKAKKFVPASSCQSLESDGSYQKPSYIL

N[C@@H](Cc1cc(I)c(Oc2ccc(O)c(I)c2)c(I)c1)C(=O)O
active: [13] 3.8 µM
inactive: all other assays above

CC(=O)S[C@@H]1CC2=CC(=O)CC[C@]2(C)[C@H]2CC[C@@]3(C)[C@@H](CC[C@@]34CCC(=O)O4)[C@H]12
active: [4] 20 µM | [6] 27.7 µM | [7] 20 µM | [8] 26.3 µM | [9] 18.9 µM | [12] 25.7 µM | [16] 32 µM
not listed: [3] | [15]
inactive: all other assays above

CCCN(CCC)C(=O)SCC
inactive: all assays above

c1ccc2[nH]c(-c3cscn3)nc2c1
inactive: all assays above

O=C(O)c1ccccc1
inactive: all assays above

CCC(O)=C1C(=O)CC(C(=O)O)CC1=O (stereo not drawn)
not listed: [11]
inactive: all other assays above

O=C(O)C1(C(=O)Nc2ccc(Cl)cc2Cl)CC1
active: [8] 4.68 µM
not listed: [3]
inactive: all other assays above

C[C@]12CC[C@@H]3c4ccc(O)cc4C[C@@H](CCCCCCCCCS(=O)CCCC(F)(F)C(F)(F)F)[C@H]3[C@@H]1CC[C@@H]2O (stereo partly drawn)
active: [12] 3.51 µM | [13] 0.907 µM | [19] 12.4 µM
inactive: all other assays above

CCSC(=O)N(CC(C)C)CC(C)C
not listed: [11]
inactive: all other assays above

Cc1nn(C)c(Oc2ccccc2)c1C=NOCc1ccc(C(=O)OC(C)(C)C)cc1
active: [4] 20 µM | [6] 14.4 µM | [7] 6.16 µM | [8] 3.97 µM | [9] 9.81 µM | [12] 9.91 µM | [13] 4.59 µM | [14] 15.2 µM | [15] 12.9 µM | [16] 16.3 µM | [17] 12 µM | [18] 5.41 µM | [19] 30.6 µM
inactive: [1] | [2] | [3] | [5] | [10] | [11] | [20]

CCOC(=O)COc1cc(-n2ncc(C(F)(F)F)c(C)c2=O)c(F)cc1Cl
not listed: [2]
inactive: all other assays above

O=C(c1ccc(O)cc1O)c1ccc(O)cc1O
inactive: all assays above

C#CCOC(=O)[C@@H](C)Oc1ccc(Oc2ncc(Cl)cc2F)cc1
not listed: [3]
inactive: all other assays above
